PLAP act – PLAP enzyme activators, biochemical, luminescence, HTS; Alkaline phosphatase, placental type (Homo sapiens), P05187; purified PLAP enzyme, luminescent substrate read-out; hits give high values; activation fold at 20 µM; 1.2% of 96,000 active; AID 696, 2007; in the data active means activation fold above about 2
DUSP1 inh – MKP-1 phosphatase inhibitors, primary screen, biochemical, in vitro. Dual specificity protein phosphatase 1 (Homo sapiens), P28562. recombinant MKP-1, OMFP hydrolysis fluorescence. inhibition, %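 (compounds tested at a single concentration somewhere between 10 and 100 µM)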. 0.15% of 65,000 active. AID 374, 2006;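 active means inhibition above about 50%, limit read from the data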
Target sequence (P28562 whole entry, looked up): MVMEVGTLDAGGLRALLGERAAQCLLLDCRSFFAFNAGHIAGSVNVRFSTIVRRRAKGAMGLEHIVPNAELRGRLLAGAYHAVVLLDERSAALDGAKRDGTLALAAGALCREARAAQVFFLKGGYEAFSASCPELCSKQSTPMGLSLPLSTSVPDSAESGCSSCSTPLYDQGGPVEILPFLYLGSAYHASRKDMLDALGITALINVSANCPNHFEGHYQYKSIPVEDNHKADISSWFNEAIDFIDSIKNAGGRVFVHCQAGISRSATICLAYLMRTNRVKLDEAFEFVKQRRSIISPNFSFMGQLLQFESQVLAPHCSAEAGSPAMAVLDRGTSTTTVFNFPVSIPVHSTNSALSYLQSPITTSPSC
TNAP act DEA – human TNAP enzyme activators, primary screen, biochemical, luminescent, intermediate phosphate acceptor level; activation factor at 20 µM; Alkaline phosphatase, tissue-nonspecific isozyme (Homo sapiens), P05186; 64,000 tested, under 10 active; AID 813, 2007; purified TNAP, CDP-star luminescence, 100 mM DEA, 30 min; hits give high values; scale: 0 levamisole-inhibited, 1 vehicle-only enzyme;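 active means activation factor of at least 2 at 20 µM, relative to controls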
Cdc25B block – inhibitors of Cdc25B phosphatase catalytic domain, primary screen, biochemical, OMFP fluorescence; M-phase inducer phosphatase 2 (Homo sapiens), P30305; recombinant Cdc25B, OMFP fluorescence Ex485/Em525; inhibition, %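 (compounds tested at 10 µM final in the well)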; 0.1% of 65,000 active; in the data active means inhibition above about 50%
HePTP inh – inhibitors of human HePTP phosphatase, primary screen, biochemical, absorbance, leukemia target. recombinant HePTP phosphatase activity, OD absorbance. AID 521, 2006. inhibition, % at 20 µM. Tyrosine-protein phosphatase non-receptor type 7 (Homo sapiens), P35236. 0.64% of 110,000 active; in the data active means inhibition above about 50%
Hsp90 block – tumor Hsp90 inhibitors, primary screen, cell lysate, fluorescence polarization, NCI-N417 lysate | Heat shock protein HSP 90-alpha (Homo sapiens), P07900 | Cy3B-geldanamycin FP displacement | inhibition, % at 30 µM | 0.35% of 64,000 active | AID 429, 2006;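 active means inhibition above 50%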
Hits are given with their value; . = inactive; / = no result given. Only some compounds are listed: those with a hit (about 1.5% of all), similar ones and a draw of the others.

SMILES	PLAP act	DUSP1 inh	TNAP act DEA	Cdc25B block	HePTP inh	Hsp90 block
O=C(c1ccc2c(c1)OCO2)N1CCN(c2ccccc2)CC1	.	.	.	.	.	.
O=C1C2C3C=CC(CO)(O3)C2C(=O)N1c1cc(C(F)(F)F)ccc1Cl (centres undefined)	/	/	/	/	.	/
Cc1c(NC(=O)CCN2C(=O)S/C(=C\c3ccc(Cl)cc3)C2=O)c(=O)n(-c2ccccc2)n1C	/	/	/	/	.	/
CN(CC(=O)NC(c1ccccc1)c1ccccc1)Cc1nc2ccccc2c(=O)[nH]1	.	/	/	/	/	/
N=C1C(c2nc3ccccc3[nH]2)=C(O)CN1c1ccccc1	.	.	.	.	.	.
O=C1C(Cl)=CC(=NSc2nc3ccccc3s2)C=C1Cl	/	/	/	/	68.4	/
COc1cc(C(=O)NC(NC(=S)Nc2ccccc2Br)C(Cl)(Cl)Cl)cc(OC)c1OC (centres undefined)	/	/	/	/	.	/
CCC(Sc1nc2n[nH]c(C)c2c(=N)n1-c1cccc(Cl)c1)C(=O)NCCOC (centres undefined)	2.1	.	/	.	/	.
C=C(C)COc1ccc(-c2[nH]ncc2Oc2ccccc2OCC)c(O)c1	.	.	.	.	.	.
C=CCN1C(=O)/C(=C\c2ccc(-c3cc([N+](=O)[O-])ccc3C)o2)C(=O)NC1=S	/	/	/	/	101.8	/
Cc1ccc(-n2c(C3CC3c3ccc(Cl)cc3)n[nH]c2=S)cc1 (centres undefined)	.	/	/	/	/	/
CCCOc1cccc(C(=O)Nc2nc(-c3ccc(F)cc3F)cs2)c1	/	/	/	/	95	/
CCOC(=O)c1cnc(Nc2nc3ccccc3o2)nc1C	2.8	/	/	/	/	/
Cc1cccc(C(=O)NNC2=C(C(=O)C(F)(F)F)CCC2)c1O	2.3	/	/	/	.	/
CC1CC(O)N(c2ccccc2)C(=S)N1 (centres undefined)	/	/	/	/	.	/
O=C(O)c1cc(N2C(=O)C=CC2=O)ccc1Cl	/	/	/	/	50	/
CCn1nnc(NC(=O)COc2cc(C)ccc2C(C)C)n1	.	.	.	.	.	71.6
CCOC(=O)c1ccc(Nc2c(CC)c(C)nc3ncnn23)cc1	/	.	.	.	.	.
Cc1cccc(-n2c(SCc3cc(=O)n4c(C)cccc4n3)nc3[nH]ncc3c2=O)c1	2.8	/	/	/	/	/
CCOC(=O)c1ccc(N2C(=O)c3n[nH]c(C)c3C2c2ccc(OC)cc2)cc1 (centres undefined)	2.6	.	.	.	.	.
Cn1c(-c2c(N)n(CCc3ccccc3)c3nc4ccccc4nc23)nc2ccccc21	2.1	/	/	/	/	/
NNc1ccc(/C=C/c2ccc(NN)cc2S(=O)(=O)O)c(S(=O)(=O)O)c1	/	/	/	/	94.3	/
Cc1cc(I)c2c(c1)C1C=CCC1C(C(=O)O)N2 (centres undefined)	/	/	/	/	102.1	/
COc1ccccc1NC(=O)CSc1nnc(-c2ccco2)o1	.	.	.	.	.	.
CCOc1ccc([C@H]2[C@H](C(=O)c3ccccc3)N3c4ccccc4C=CC3C2(C#N)C#N)cc1 (some centres undefined)	/	/	/	/	.	/
SMILES	PLAP act	DUSP1 inh	TNAP act DEA	Cdc25B block	HePTP inh	Hsp90 block
CCOC(=O)N1CCC(NC(=O)c2cccn3c(=O)c4cc(Br)ccc4nc23)CC1	.	53	.	.	.	.
CCC(c1nnc(SCC(=O)Nc2ccc(C(=O)Nc3ccccc3OC)cc2)o1)N(C)C (centres undefined)	2.3	.	.	.	.	.
COc1ccc2nc(Nc3nc(CSc4nnnn4-c4ccccc4)cc(=O)[nH]3)nc(C)c2c1	2.2	/	/	/	/	/
COc1cc(OC)cc(C(=O)Nc2c(C)ccc3nsnc23)c1	/	/	/	/	.	/
O=C(c1ccc(F)cc1)c1cn[nH]c1-c1ccccc1O	2.5	.	.	.	.	/
CNc1nc(Nc2cccc([N+](=O)[O-])c2)nc(OCC(F)(F)F)n1	/	/	/	/	105	/
CC(=O)Nc1ccc(NS(=O)(=O)c2ccc(C(C)(C)C)cc2)cc1	/	/	/	/	96	/
COC(=O)C1=CNC=C(C(=O)OC)C1c1ccc(C(=O)OC)cc1	2	.	.	.	.	.
COc1ccc(C(=O)Nc2ccccc2)cc1S(N)(=O)=O	/	/	/	/	.	/
Cc1cc(C)nc(NC2=NCC(=O)N2c2ccccc2Br)n1	/	.	.	.	.	.
Cc1ccc(NC(=O)C2CCCN2C(=O)C(C)(C)C)cc1 (centres undefined)	/	/	/	/	.	/
Cc1cc(C)c2nc3s/c(=C\c4ccc(-c5ccc(Cl)c(C(=O)O)c5)o4)c(=O)n3c2c1	/	/	/	/	90	/
COc1cccc(NC(=O)c2ccc(CN3CCOCC3)cc2)c1	.	.	.	.	.	.
CCOc1ccc(-c2cc(C)n3nc(C(N)=O)cc3n2)cc1	.	/	/	/	.	/
COc1ccc(-c2[nH]ncc2Oc2ccccc2OC)c(O)c1	2.5	.	.	.	.	.
COc1ccc(S(=O)(=O)N(C)CC(=O)N2CCN(Cc3ccccc3)CC2)cc1C	2	/	/	/	/	/
COc1cc([N+](=O)[O-])ccc1-c1ccc(/C=C(\C#N)C(N)=O)o1	/	/	/	/	.	/
COc1cccc(-c2nn(C)c3sc(C(=O)NCc4ccc(C)o4)cc23)c1	.	.	.	.	.	.
COc1ccc(C(=O)NNC(=S)NC2CCCCC2)cc1OC	2.5	/	/	/	/	/
O=C(NC(=S)Nc1ccccc1Cl)c1cccnc1	/	/	/	/	.	/
CCOC(=O)C1=C(O)/C(=C/c2ccc(C)cc2)SC1=Nc1ccc(C)cc1	/	/	/	/	54	/
O=C(CN1C(=O)/C(=C/c2ccccc2)SC1=S)Nc1cccc(C(=O)O)c1	/	/	/	/	51.7	/
CCOC(=O)c1c(NC(=O)CSc2n[nH]c(N)n2)sc(CC)c1C	2.2	.	.	.	.	.
COc1ccc(CC(=O)N2N=C(C)CC2(O)c2cccnc2)cc1 (centres undefined)	2.1	/	/	/	/	/
O=C(O)c1cccc2c1NC(c1ccc([N+](=O)[O-])cc1)C1CC=CC21 (centres undefined)	/	/	/	/	103.1	/
SMILES	PLAP act	DUSP1 inh	TNAP act DEA	Cdc25B block	HePTP inh	Hsp90 block
O=C(NNC1=C(C(=O)C(F)(F)F)CCC1)c1ccc(-c2ccccc2)cc1	/	/	/	/	.	/
O=C(/C=C/c1ccc(-c2ccccc2[N+](=O)[O-])o1)c1ccc(Cl)cc1	/	/	/	/	.	/
CC(=O)NCCc1ccc(S(=O)(=O)N2CCCC2)cc1	.	.	.	.	.	.
O=C(Nc1ccc2oc(-c3ccccc3)nc2c1)c1ccc(-c2ccc([N+](=O)[O-])cc2)o1	/	/	/	/	100.7	/
CCOC(=O)c1c(C)oc2c1c(C(c1cccnc1)N1CCN(C)CC1)c(O)c1ccccc12 (centres undefined)	.	.	.	.	.	.
CCC(=O)N/C(N)=N\c1nc(C)c2cc(C)cc(C)c2n1	/	/	/	/	.	/
CCC1(C)CC(CC(=O)O)(c2ccc(C)cc2)CCO1 (centres undefined)	/	/	/	/	.	/
Cc1nn(C)cc1C1C2=C(CC(C)(C)CC2=O)N(c2ccccc2)C2=C1C(=O)CC(C)(C)C2	2	/	/	/	/	/
